# From PubChem BioAssay
# Shown are actives, neighbours in structure and some others; about 4.2% of the full set was active somewhere.
# NALP3 yeast inh: NALP3 inhibition in yeast | Yeast reconstituted NLRP3/ASC/caspase-1, beta-gal luminescence, 24 h | 330,000 compounds, 0.39% hits | AID 2825 | inhibition, % at 10 µM;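 active = inhibition of 50% or more; inactive = inhibition below 50%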;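 note: plate controls were induced DMSO wells for no effect and uninduced yeast grown without galactose for full effect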
# tim10-1 inh: inhibits growth of tim10-1 mutant yeast. inhibition, % at 20 µM. 330,000 compounds, 2.2% hits. S. cerevisiae tim10-1 ts strain growth, BacTiter-Glo, 24 h. AID 463190;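 active = inhibition of at least 40%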;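 note: mutant grown at 25 °C; 0% = DMSO wells with yeast and 100% = wells holding no yeast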
# TIM10 inh: inhibits growth of TIM10 yeast strain | S. cerevisiae TIM10 strain growth, BacTiter-Glo luminescence, 24 h | inhibition, % at 10 µM | 330,000 compounds, 1.4% hits;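 active = inhibition of 40% or more at the single tested concentration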;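 note: wild-type TIM10 isogenic control strain grown at permissive 25 °C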
# NALP1 yeast inh: NALP1 inhibition; S. cerevisiae NALP1/ASC/caspase-1 growth, X-gal OD620, 72 h; inhibition, % at 10 µM; 280,000 compounds, 0.61% hits; AID 2071; in the data active = inhibition mostly above about 24%, no sharp cut-off; inactive = mostly below about 32%
# PfHsp90 yeast 2: reduces growth (ATP signal) of yeast expressing P. falciparum Hsp90; inhibition, % at 9.4 µM; S. cerevisiae expressing PfHsp90, BacTiter-Glo ATP, 48 h; yeast lacking PDR1 and PDR3 efflux regulators; 310,000 compounds, 0.32% hits;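 active = every replicate shows inhibition above about 80%, whatever the replicate mean, limit read from the data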;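 note: 0% = DMSO neutral controls and 100% = 20 µM radicicol positive controls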
# tim23-1 inh: tim23-1 yeast growth inhibition. 330,000 compounds, 1.3% hits. AID 463212. inhibition, % at 20 µM. S. cerevisiae tim23-1 growth, BacTiter-Glo luminescence, 24 h;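 active = growth inhibition of the mutant yeast at or above 50%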;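 note: temperature-sensitive mutant grown at 25 °C; plate controls were DMSO-treated mutant yeast for no effect and medium wells lacking yeast for full effect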
# tim10 confirm: TIM10 yeast growth inhibition, confirmed | shares compounds with TIM10 inh | S. cerevisiae tim10 strain growth, BacTiter-Glo luminescence, 24 h | inhibition, % at 10 µM | 4,600 compounds, 63% hits | AID 463215;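 active = inhibition of yeast growth at or above a set limit in either of two replicates at 10 µM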;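 note: this counterscreen used the strain with wild-type TIM10; 0% = yeast with DMSO and 100% = medium wells lacking yeast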
# * = called active by the depositor; nt = no result given.
SMILES,NALP3 yeast inh,tim10-1 inh,TIM10 inh,NALP1 yeast inh,PfHsp90 yeast 2,tim23-1 inh,tim10 confirm
COc1ccc(C2=NN(C(=O)CCC(=O)O)C(c3ccc(Br)cc3)C2)cc1 (stereo not given),10,-13,44*,6,-7,-1,7
CN(C)S(=O)(=O)c1cccc(NC(=O)c2ccc(NS(=O)(=O)c3cccs3)cc2)c1,9,-3,4,nt,0,4,nt
CCOC(=O)C1CCN(S(=O)(=O)c2ccc3c(c2)CC(C)N3C(=O)C2CC2)CC1 (stereo not given),13,2,40*,-1,30,36,49*
CC(C)(C)n1nnnc1C(c1cccs1)N(Cc1ccc(Cl)cc1)CC1CCCO1 (stereo not given),3,35,41*,10,-22,41,-19
CC(=O)Nc1ccc(C2=NN(c3ccccc3)C(c3ccccc3)C2)cc1 (stereo not given),25,30,20,17,-6,30,nt
COC(=O)[C@@H]1CCCN1C(=O)CCc1nnc(CCC2CCCCC2)o1,5,22,45*,-7,18,16,-22
O=C(N/N=C/C=C\c1ccco1)c1ccccn1,11,3,90*,-6,-5,16,2
COc1ccc(N2C(=O)CSC(c3ccccc3)C2=O)cc1 (stereo not given),2,28,5,-9,20,20,nt
O=C(NNC(=O)c1ccccc1-n1cccc1)c1ccc(Cl)nc1,16,18,-1,nt,23,10,nt
CCCN(C(=O)Cn1ncc2c(=O)oc3ccccc3c21)c1cccc(C)c1,-7,33,41*,19,7,31,16
CC[C@@]1(C(=O)OC)N[C@H](CN(C)C(=O)Nc2ccc(Cl)cc2)[C@@H]2C(=O)N(Cc3ccccc3)C(=O)[C@@H]21,12,18,-1,nt,6,11,nt
CC(=O)Nc1sc2c(c1-c1nc3ccccc3s1)CN(C(C)C)CC2,5,12,65*,nt,-6,43,19
Cc1csc2nc(O)c(C(=O)NCC3CCCO3)c(=O)n12 (stereo not given),41,12,2,nt,nt,30,nt
CCC(c1ccccc1)c1nnc(NC(=O)c2ccco2)s1 (stereo not given),-1,7,8,nt,nt,10,nt
O=C(Nc1ccc2ccccc2c1)C(c1ccccc1)C1CCCC1 (stereo not given),17,20,44*,28,-11,7,24
O=C(CNS(=O)(=O)c1ccc(Br)s1)NCC1COc2ccccc2O1 (stereo not given),19,33,61*,18,nt,-19,49*
Cc1ccc(-c2nn(-c3ccccc3)cc2CO)cc1,26,3,9,18,-8,21,nt
O=C(N/N=C/c1ccco1)c1ccc(Br)o1,5,-32,-21,-4,-6,-4,nt
CN1/C(=C\C(=O)COC(=O)c2ccc([N+](=O)[O-])o2)C(C)(C)c2ccccc21,24,16,65*,-3,nt,-290,75*
O=c1c2ccccc2[nH]c2ccc(O)cc12,7,-49,-8,15,-43,23,nt
CC(=O)Nc1ccc(C)c(NS(=O)(=O)c2cccc(C(F)(F)F)c2)c1,9,8,9,-18,1,6,nt
Cc1ccc(C(=O)N/C(=C\c2ccccc2F)c2nc(=S)[nH][nH]2)cc1,18,22,21,3,-18,21,nt
CCOC(=O)C1CCN(c2c([N+](=O)[O-])c(C(Cl)Cl)nn2-c2ccccc2)CC1,9,30,34,30,-2,43,nt
C=CCn1c(-c2ccc(OC)cc2)csc1=Nc1c(C)n(C)n(-c2ccccc2)c1=O,6,37,42*,1,-25,48,33*
Fc1ccc(CNCC2CCCO2)cc1 (stereo not given),26,0,97*,-79,2,0,-10
NC(=O)N/N=C/c1ccc([N+](=O)[O-])o1,24,4,0,nt,11,11,nt
Cc1ccc(-c2csc(NC(=O)C3=NN(c4ccccc4)C(=O)CC3)n2)cc1,10,33,40*,5,7,34,33*
COc1ccc(Cc2nc3ccc(C(=O)NC(C)c4cn(C)nc4C)cc3o2)cc1 (stereo not given),-5,15,7,-14,11,7,nt
